BAZ2B block – qHTS Assay for Inhibitors of BAZ2B. Bromodomain adjacent to zinc finger domain protein 2B (Homo sapiens), Q9UIF8. AlphaScreen BAZ2B-H3K14Ac peptide displacement. Potency, µM (highest dose often 114 µM), usual class: inhibitors. 360,000 tested, 4.4% active; note: nearly all actives have a fitted effect of over 60% in size
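In this displacement format the biotinylated H3(5-23) peptide acetylated at Lys14 serves as ligand at 50 nM, with BAZ2B at 50 nM in PBS pH 7.4 containing 0.01% Tween-20. Donor and acceptor beads are 10 ug/mL final.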
GLS inhibitor – qHTS for Inhibitors of Glutaminase (GLS); Potency, µM (titrated, usually from 45.5 µM), actives largely listed as inhibitors; AID 624170, 2012; 410,000 tested, 0.21% active; GLS enzymatic activity, qHTS titration
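Glutamate formation by hKGA was monitored fluorometrically using coupled glutamate oxidase, HRP and Amplex Red. Substrate was added as 1 mM L-glutamine solution; incubation was 30 min at RT after an initial read.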
G9a block – qHTS Assay for Inhibitors of Histone Lysine Methyltransferase G9a; AID 504332, 2011; Potency, µM (titrated, usually from 102 µM), hits mostly inhibitors; 350,000 tested, 8.8% active; Histone-lysine N-methyltransferase EHMT2 (Homo sapiens), Q96KQ7; G9a H3K9 monomethylation, AlphaScreen, 2 h; note: nearly all actives have a fitted effect of over 75% in size
Target sequence (Q96KQ7 913-1193 limits assumed): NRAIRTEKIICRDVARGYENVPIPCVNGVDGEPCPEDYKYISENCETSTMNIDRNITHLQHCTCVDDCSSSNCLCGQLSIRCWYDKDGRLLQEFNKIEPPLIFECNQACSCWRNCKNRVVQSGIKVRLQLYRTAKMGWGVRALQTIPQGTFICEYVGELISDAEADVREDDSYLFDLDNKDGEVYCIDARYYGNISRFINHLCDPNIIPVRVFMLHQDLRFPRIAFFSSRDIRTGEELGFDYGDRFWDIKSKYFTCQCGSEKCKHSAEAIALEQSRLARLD
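Readings reflect AlphaScreen signal from monomethyl-H3K9 antibody detection. HMT at 20 nM; substrate b-H3K9 500 nM; cofactor SAM 20 uM; 2 h RT reaction; compounds tested as titrations in qHTS with 15 min preincubation.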
JMJD2A Tudor – qHTS Assay for Inhibitors of JMJD2A-Tudor Domain. Potency, µM (doses to about 114 µM), usual class: inhibitors. Lysine-specific demethylase 4A (Homo sapiens), O75164. AID 504339, 2011. AlphaScreen JMJD2A-Tudor / H3K4me3 peptide binding. 390,000 tested, 4.4% active; note: nearly all actives have a fitted effect of over 50% in size
HP1b chromo inh – HTS for Inhibitors of HP1-beta Chromodomain Interactions with Methylated Histone Tails; Chromobox protein homolog 1 (Homo sapiens), P83916; AlphaScreen HP1-beta / biotin-H3K9me3 peptide binding; Potency, µM (highest dose often 114 µM), actives largely listed as inhibitors; 390,000 tested, 0.56% active; AID 540317, 2011; note: nearly all actives have a fitted effect of over 70% in size
Target sequence (P83916 whole entry, looked up): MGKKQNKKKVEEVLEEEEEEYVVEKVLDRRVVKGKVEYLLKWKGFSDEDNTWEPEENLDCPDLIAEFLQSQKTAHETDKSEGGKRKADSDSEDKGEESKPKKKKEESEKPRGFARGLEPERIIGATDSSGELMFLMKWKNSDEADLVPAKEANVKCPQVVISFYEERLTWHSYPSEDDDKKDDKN
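Compound inhibition of the preformed complex between 50 nM HP1-beta and 50 nM biotinylated H3K9me3 peptide was read by AlphaScreen. Buffer was PBS pH 7.4 with 0.01% Tween-20. Incubations ran 30 min at room temperature, with 10 ug/mL donor/acceptor beads.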
Large screens that a line does not name were inactive; ! = not confirmed by another sample. An excerpt weighted towards active compounds, which were near 10% of everything screened. Calls come from the whole dose curve; as a rule, active = well fitted curve in the direction sought with a large enough effect; inconclusive = small, poorly fitted or top-dose-only effect, or another doubt; inactive = no such curve, though single readings can be large; an effect the other way counts as inactive or inconclusive.

C#CCOCCOCCOCCNc1nc(N2CCN(C(=O)[C@H](Cc3ccc(O)cc3)n3cc([C@@H](N)C(C)CC)nn3)CC2)nc(N2CCN(C(=O)[C@H](Cc3cc4ccccc4[nH]3)n3cc([C@@H](N)CC(C)C)nn3)CC2)n1 (some centres undefined)	BAZ2B block 35µM, G9a block inconclusive, JMJD2A Tudor 45µM, HP1b chromo inh inconclusive
Cc1cc(O)c(C(c2ccccc2Cl)N2CCCCC2)c(=O)n1Cc1ccco1 (centres undefined)	none
Cc1cncn1CCc1nc2c3ccccc3nc(SCC(=O)Nc3cccc(Cl)c3)n2n1	BAZ2B block 11µM!, G9a block 14µM, JMJD2A Tudor inconclusive
COc1ccc(-c2n[nH]c(=S)n2C2CCCCC2)cc1	G9a block 2.5µM, JMJD2A Tudor 7.1µM
COc1ccc(OC)c(/C=N/NC(=O)c2cc[n+](CC(=O)c3ccccc3)cc2)c1	G9a block 79µM
COc1ccccc1NC(=O)N1CCN(C)CC1	BAZ2B block 50µM, G9a block 20µM, JMJD2A Tudor 40µM
COc1ccc(CC(=O)n2[nH]c(=O)c3ccccc3c2=O)cc1OC	none (no result: G9a block)
C#CCOCCOCCOCCNc1nc(N2CCN(C(=O)CCCCCCCCCCNC(=O)[C@@H](CCSC)n3cc(CCO)nn3)CC2)nc(N2CCN(C(=O)CCCCCCCCCCNC(=O)[C@H]([C@@H](C)CC)n3cc(CCCCN=C(N)N)nn3)CC2)n1	BAZ2B block 50µM, JMJD2A Tudor 40µM, HP1b chromo inh inconclusive
COc1cc(C2NC(=O)NC(O)(C(F)(F)F)C2C(=O)c2ccc(Cl)cc2)ccc1O (centres undefined)	G9a block 79µM
COc1cc(OC)cc(C(=O)N2CCN(C3CCC(C)CC3)CC2)c1 (centres undefined)	JMJD2A Tudor 56µM, HP1b chromo inh inconclusive (no result: BAZ2B block, G9a block)
CCOC(=O)c1c(C)[nH]c(C(=O)COC(=O)COc2ccccc2C=O)c1C	GLS inhibitor inconclusive, JMJD2A Tudor 45µM
O=C(NCc1ccccc1Cl)C1CCCN(C(=O)c2cnn(-c3ccc(F)cc3)c2-n2cccc2)C1 (centres undefined)	BAZ2B block inconclusive
CCC(=O)c1ccc(OCC(O)CN2CCN(c3ccccn3)CC2)cc1 (centres undefined)	none
COC(=O)c1ccc(C2/C(=C(/O)c3ccc(OC)cc3)C(=O)C(=O)N2Cc2ccco2)cc1 (centres undefined)	BAZ2B block inconclusive, G9a block 44.7µM, JMJD2A Tudor inconclusive
Clc1ccccc1-c1ccc2ncnc(NC3CCNCC3)c2c1	none (no result: BAZ2B block, GLS inhibitor, JMJD2A Tudor, HP1b chromo inh)
CC1C2=C(CC(C)(C)CC2=O)NC2=C1C(=O)CC(C)(C)C2	none
C/C(=N/NC(=O)c1ccncc1)c1cc2ccc(O)cc2oc1=O	BAZ2B block 79µM
Cn1ccc(C(=O)Nc2sc3c(c2C(N)=O)CCCCC3)n1	G9a block 22µM
CCOC(=O)C1=C(C)N=c2s/c(=C/c3ccc(OCC(=O)O)cc3)c(=O)n2C1c1ccc(SC)cc1 (centres undefined)	BAZ2B block 35.5µM (no result: GLS inhibitor, G9a block, JMJD2A Tudor, HP1b chromo inh)
COc1cccc(Nc2nc(Nc3ccc(Cl)c(C(=O)O)c3)nc(C)c2[N+](=O)[O-])c1	BAZ2B block 50µM, G9a block inconclusive, JMJD2A Tudor inconclusive
Cc1ccc(C2NCCS2)cc1 (centres undefined)	G9a block 45µM
CCOC(=O)NC(Nc1ncccn1)(C(F)(F)F)C(F)(F)F	none
N#C/C(=C\c1cc(O)c(O)c(O)c1)C(N)=O	JMJD2A Tudor 3.5µM, HP1b chromo inh inconclusive (no result: G9a block)
C#CCOc1ccc(Cl)cc1/C=C1/C(=O)ON=C1C	BAZ2B block inconclusive, G9a block 32µM, JMJD2A Tudor 35µM
COc1ccc(-c2nc3ncccn3c2Nc2ccccc2)cc1	none
OCCN1CCN(Cc2ccc3ccccc3c2)CC1	BAZ2B block 50µM, JMJD2A Tudor 20µM, HP1b chromo inh inconclusive (no result: G9a block)
CC(C)CC(C(=O)O)N1C(=O)C2C3c4ccccc4C(c4ccccc43)[C@@H]2C1=O (some centres undefined)	none
O=C(CCN1C(=O)CSc2ccccc21)Nc1ccc(C(F)(F)F)cc1	none
Cc1cccc(S(=O)(=O)Nc2cccc3c2C(=O)c2ccccc2-3)c1	none
O=C(Cn1c(=O)c2cccn2c2ccc(F)cc21)NCc1cccc(Cl)c1	BAZ2B block inconclusive, G9a block inconclusive, JMJD2A Tudor inconclusive
CCOc1ccc(C(C)=O)cc1Cc1c(O)nc(N)[nH]c1=O	none (no result: GLS inhibitor, JMJD2A Tudor, HP1b chromo inh)
COc1ccc(CCN2CCCC(CN(C)Cc3cc(Cl)c(O)c(OC)c3)C2)cc1 (centres undefined)	G9a block 70.8µM
COc1ccc(S(=O)(=O)N(C)C[C@H]2OCc3cn(nn3)CCCC(=O)N([C@@H](C)CO)C[C@@H]2C)cc1	none (no result: BAZ2B block, G9a block, JMJD2A Tudor, HP1b chromo inh)
CN1N=C2c3ccccc3CCC2C1c1ccc(C(F)(F)F)cc1 (centres undefined)	none
COc1ccc(/C=C/C(=O)NCc2c(C)nn(C)c2C)cc1COc1ccc(Br)cc1	none
COc1ccc(CNC(=O)c2sc3nc4n(c(=O)c3c2C)CCCCC4)cc1	BAZ2B block 16µM, G9a block 14µM, JMJD2A Tudor 89µM
CCOC(=O)c1nnc(-c2ccc(C)cc2)nc1Sc1ccc(Cl)cc1	none
COc1ccc(Cl)cc1NC(=O)COC(C)=O	none
CCOc1ccc(C(=O)Nc2ccc(N3CCN(C(=O)c4ccco4)CC3)cc2)cc1Br	none (no result: BAZ2B block, G9a block)
Cc1ccc(C(=O)CCS(=O)(=O)c2ccc(Br)cc2)cc1	none
Cc1ccc(CNS(=O)(=O)c2ccc3[nH]c4c(c3c2)CCCCC4)cc1	none
Cc1ccc(C2=NN(CC(=O)NCCc3ccccc3)C(=O)CC2)cc1	none
Cc1ccc(CSc2ncnc3c2cnn3-c2ccc(C)cc2)cc1	none
CC/C(=N/Nc1ccc(Cl)cc1)c1cnnc(SC)n1	G9a block 5.6µM, JMJD2A Tudor inconclusive

Source: PubChem
